From PubChem BioAssay
ALDH1A1 block – qHTS Assay for Inhibitors of Aldehyde Dehydrogenase 1 (ALDH1A1); Aldehyde dehydrogenase 1A1 (Homo sapiens), P00352; Purified ALDH1A1, NADH fluorescence, propionaldehyde substrate; Potency, µM (series often up to 75.3 µM), for the others: top-dose activity, negative = inhibition, hits mostly inhibitors; 7.3% of 220,000 active; AID 1030, 2008;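 further: potency means the concentration at half of the fitted maximal effect; plate controls were no enzyme wells and a reference inhibitor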
Lamin A splicing – qHTS Assay for Modulators of Lamin A Splicing | HeLa LMNA splicing GFP/RFP minigene ratio, 48 h | Potency, µM (series often up to 46.1 µM), without a hit: at the top dose ratio change, negative = inhibition, most hits filed as inhibitors | 0.01% of 200,000 active; active means well fitted inhibition curve with a large enough effect in the signal ratio, with a control signal flat, not every such curve was filed as active; inconclusive means small, poorly fitted or top-dose-only effect, or effect the other way, or a change in a side signal; the % refers to the signal ratio; further: potency means the concentration at half of the fitted maximal effect
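S3 HeLa stable clones carrying a lamin A-EGFP splicing minigene plus DsRed2 were seeded at 600 cells/well in Opti-MEM with 2% FBS, pin-dosed and incubated 48 h at 37°C. Acumen cytometry (488 nm) gave the GFP/RFP total-intensity ratio.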
ALOX12 inhib – qHTS Assay for Inhibitors of 12-hLO (12-human lipoxygenase) | Polyunsaturated fatty acid lipoxygenase ALOX12 (Homo sapiens), P18054 | purified 12-hLO, xylenol orange hydroperoxide absorbance | Potency, µM (highest dose often 57.1 µM), for the others: top-dose activity change, negative = inhibition, usual class: inhibitors | 0.12% of 150,000 active | AID 1452, 2008; active means well fitted inhibition curve with a large enough effect; inconclusive means small, poorly fitted or top-dose-only effect; further: potency means the concentration at half of the fitted maximal effect; nearly all actives have a fitted effect of over 55% in size
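Xylenol orange chromogenic assay: hydroperoxide from 12hLO oxidises Fe(II), giving red-shifted Fe(III)-XO absorbance. Conditions: 150 nM enzyme, 40 uM arachidonic acid, 25 mM Hepes pH 7.0, 0.01% Triton X-100, 30 min, room temperature.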
HPGD inh – qHTS Assay for Inhibitors of HPGD (15-Hydroxyprostaglandin Dehydrogenase) | 15-hydroxyprostaglandin dehydrogenase [NAD(+)] (Homo sapiens), P15428 | 4.3% of 150,000 active | AID 894, 2007 | Potency, µM, for inactives: top-dose activity change, negative = inhibition, hits mostly inhibitors | purified HPGD, NADH fluorescence kinetic, PGE2 substrate; further: potency means the concentration at half of the fitted maximal effect
Target sequence (P15428 whole entry, looked up): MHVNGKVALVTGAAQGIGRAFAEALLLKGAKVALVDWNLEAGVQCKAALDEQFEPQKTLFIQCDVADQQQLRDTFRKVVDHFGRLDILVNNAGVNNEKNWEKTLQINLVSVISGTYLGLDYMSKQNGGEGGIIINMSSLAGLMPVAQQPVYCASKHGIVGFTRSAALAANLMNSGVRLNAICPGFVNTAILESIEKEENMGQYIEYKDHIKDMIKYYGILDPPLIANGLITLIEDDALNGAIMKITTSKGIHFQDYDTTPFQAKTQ
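NADH formation kinetics: reaction with 30 uM PGE2 and 1 mM NAD+ (final), 20 nM enzyme, Tris-HCl pH 8 with Tween 20, after 15 min compound preincubation at room temperature. Fluorescence change, last versus first of five reads.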
PNC assembly inh – High Content Assay for Compounds that inhibit the Assembly of the Perinucleolar Compartment; PC3M PTB-GFP, PNC prevalence imaging, 16 h; stronger effect = lower value; activity change (PNC), negative = inhibition, % at 10 µM; 3.1% of 140,000 active; AID 2417, 2010;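 active means readout at or below -70, meaning at least 70% loss of cells showing the perinucleolar compartment, a nuclear body marking cancer cells; inconclusive means readout between -30 and a set limit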;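 further: plate controls were DMSO wells for no effect and camptothecin positive control wells for full effect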
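Compounds are pinned in duplicate onto adhered PC3M cells stably expressing GFP-tagged PTB and incubated 16 h at 37 C. Cells are then fixed, nuclei stained with Hoechst, and PNC-positive cells counted.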
Numbers without * were called inactive; ? = inconclusive; . = no result shown; [ ] = another dose, or the depositor's remark. A selection: hits, their analogues and other compounds. The true share with any hit is near 10%. Unless noted, the call rests on the fitted dose curve; in most records, active means well fitted inhibition curve with a large enough effect (not every such curve was filed as active); inconclusive means small, poorly fitted or top-dose-only effect, or another doubt; inactive means no such curve, though single readings can be large or run the other way. Unless noted, on the % scale 0 is the no-effect control and ±100 the full control effect.

SMILES | ALDH1A1 block | Lamin A splicing | ALOX12 inhib | HPGD inh | PNC assembly inh
COc1ccc(C(=O)Nc2nnc(SCc3cc(=O)c4cccc(F)c4[nH]3)s2)cc1 | . | -27%[46 µM] | . | . | .
Cc1ccc2c(c1)C(=O)C(=O)N2CCCOc1ccccc1C | -3% | -2%[46 µM] | . | . | .
CC(=O)Nc1ccc(NC(=O)c2c(C)nc3ccccn23)cc1 | -6% | ? | -1% | -18% | -14
CC(C)(C)c1ccc(C(=O)c2c[nH]c(C(=O)NCC3CCCO3)c2)cc1 (stereo unspecified) | -1% | -20% | 1% | 13µM* | 26
CC(C)C1NC2(C(=O)c3ccccc3C2=O)C2C(=O)N(c3ccc(F)cc3)C(=O)C12 (stereo unspecified) | 1.3µM* | 8% | -5% | 32µM* | 29
C=CCN=C1SC(CC)C(=O)N1S(=O)(=O)c1ccc(C)cc1 (stereo unspecified) | 6.3µM* | -7% | -7% | -5% | -1
O[C@@H](c1cc(-c2ccc(Cl)cc2)nc2ccccc12)[C@@H]1CCCCN1 | . | . | 1%[11.4 µM] | . | .
COc1ccc(CCNC(=O)c2c(C)oc3ncn(C)c(=O)c23)c(OC)c1 | . | 8%[46 µM] | . | . | .
CCn1nnnc1NC(=O)c1cccc(OC)c1 | 5% | 6%[46 µM] | . | . | .
O=C(Oc1c(Br)cc(C(=S)N2CCOCC2)cc1Br)c1ccc(Cl)cc1 | 6.3µM* | 9% | -26% | 16µM* | 36
Nc1nc(Cn2nnc(-c3ccccc3Cl)n2)nc(N2CCOCC2)n1 | -2% | -7% | -1% | -5% | -7
COc1ccc(C(C)=O)cc1COC(=O)c1ccc(OCc2c(C)noc2C)cc1 | 7.9µM* | 16% | -7% | -12% | 45
O=C1C2C3c4ccccc4C(c4ccccc43)C2c2nc3ccccc3n21 (stereo unspecified) | 0% | ? | 0% | -5% | -100*
COCC(=O)NC1CCN(CC(=O)Nc2ccc(OC)cc2[N+](=O)[O-])CC1 | 13µM* | 6%[0.0737 µM] | 4% | -11% | -26
Cc1sc(NC(=O)C2CCCO2)c(C(N)=O)c1C (stereo unspecified) | 11µM* | -1% | 0% | 28µM* | 34
CCc1ccc(Nc2ncccc2C#N)cc1 | -11% | -5% | -5% | ? | 36
Cc1ccc(N=C2NC(=O)/C(=C/C=C/c3ccco3)S2)cc1 | 4.5µM* | -4% | -29% | -23% | 22
Cc1cccc(OCCc2c(C)[nH]c(=S)[nH]c2=O)c1 | 18µM* | 21%[9.22 µM] | . | . | .
COc1ccc(NC(C)=O)cc1NC(=O)CN1CCN(S(=O)(=O)c2ccc(C(C)C)cc2)CC1 | 3% | -1% | 4% | -11% | 48
COc1cccc(CNC(=O)c2ccc3c(c2)nc2n3CCCCC2)c1OC | . | -10%[46 µM] | . | . | .
CCSc1nc2n(n1)C(c1ccc(C(=O)O)cc1)C(C(=O)Nc1ccccc1C)=C(C)N2 (stereo unspecified) | . | 19%[46 µM] | . | . | .
Cc1ccc(S(=O)(=O)O[C@@H]2[C@H]([C@@H]3COC(C)(C)O3)O[C@H]3OC(C)(C)O[C@@H]32)cc1 | -2%[13.5 µM] | . | -3%[11.4 µM] | -6% | .
Cc1ccc(/C=N/n2cnc3sc(C)c(C)c3c2=O)o1 | ? | -6%[46 µM] | . | . | .
CC(=O)OCC1=C(C(=O)O)N2C(=O)[C@@H](NC(=O)CSc3ccncc3)[C@@H]2SC1 | 2%[20.9 µM] | ? | -5%[25.6 µM] | -3% | .
CCC1CN(C(=O)N2CCC(C(=O)NCCc3ccc(Cl)cc3)CC2)c2ccccc2O1 (stereo unspecified) | . | 9%[46 µM] | . | . | .
